An excerpt weighted towards active compounds, which were near 15% of everything screened.
ALOX12 inh = Primary qHTS assay for inhibitors of human arachidonate 12S-lipoxygenase (ALOX12): Round 2; Potency, µM (series often up to 108 µM), without a hit: at the highest dose activity change, negative = inhibition, actives largely listed as inhibitors; purified 12hLO, xylenol orange hydroperoxide absorbance; Polyunsaturated fatty acid lipoxygenase ALOX12 (Homo sapiens), P18054; AID 1671190, 2021; hit rate 1.1% among 580,000
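Purified human 12hLO (150 nM final) in 25 mM Hepes, 0.01% Triton X-100, pH 7.0 was preincubated 15 min at room temperature with compound. Then 40 uM arachidonic acid was added, 30 min. Hydroperoxide was read by Fe-XO absorbance ratio 573/405 nm.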
TDP1 cell CPT = qHTS for Inhibitors of human tyrosyl-DNA phosphodiesterase 1 (TDP1): qHTS in cells in presence of CPT. Potency, µM (highest dose often 46.2 µM), for inactives: at the highest dose activity change, negative = growth inhibition, actives largely listed as inhibitors. hit rate 12% among 420,000. chicken DT40 Tdp1-/-;hTDP1 cells + 20 nM CPT, ATP luminescence, 48 h; also: nearly all actives have a fitted effect of over 55% in size
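Cell growth measured by CellTiter-Glo luminescence after a minimum 48 h, 37 C compound exposure with 20 nM CPT in Tdp1-knockout DT40 cells stably expressing hTDP1, seeded 400/well; qHTS titration format.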
TDP1 cell noCPT = qHTS for Inhibitors of human tyrosyl-DNA phosphodiesterase 1 (TDP1): qHTS in cells in absence of CPT; Potency, µM (highest dose often 46.2 µM), for the others: top-dose activity change, negative = growth inhibition, hits mostly inhibitors; hit rate 15% among 420,000; DT40 Tdp1-/- hTDP1 cells, no CPT, ATP luminescence, 48 h; also: nearly all actives have a fitted effect of over 55% in size
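No-CPT arm: Tdp1-/-;hTDP1 DT40 cells (400/well) plus compounds, incubated ≥48 hr at 37 °C. Readout CellTiter-Glo luminescence.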
ELG1 DNA repair = qHTS screen for small molecules that inhibit ELG1-dependent DNA repair in human embryonic kidney (HEK293T) cells expressing luciferase-tagged ELG1; HEK293T ELG1-luciferase reporter, luminescence, 16 h; DNA damage induced by 5-fluorouridine; Potency, µM (doses to about 46.1 µM), for inactives: at the highest dose activity change, negative = inhibition, hits mostly inhibitors; hit rate 2.3% among 330,000; also: nearly all actives have a fitted effect of over 55% in size
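Luminescence from the luciferase reporter, measured 30 min after ONE-Glo reagent at room temperature, was the read-out. Beforehand, 2,000 cells per well were exposed for 16 hr at 37 °C to 5-fluorouridine together with compound or vehicle.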
RORg inh = qHTS for inhibitors of ROR gamma transcriptional activity; Nuclear receptor ROR-gamma (Mus musculus), P51450; Drosophila S2 Gal4-RORgamma UAS-luciferase reporter, 20 h; Potency, µM (series often up to 53.6 µM), inactives show at the highest dose activity change, negative = inhibition, usual class: inhibitors; hit rate 5.4% among 310,000; AID 2551, 2010; also: nearly all actives have a fitted effect of over 60% in size
Target sequence (P51450 whole entry, looked up, the tested form may be a part): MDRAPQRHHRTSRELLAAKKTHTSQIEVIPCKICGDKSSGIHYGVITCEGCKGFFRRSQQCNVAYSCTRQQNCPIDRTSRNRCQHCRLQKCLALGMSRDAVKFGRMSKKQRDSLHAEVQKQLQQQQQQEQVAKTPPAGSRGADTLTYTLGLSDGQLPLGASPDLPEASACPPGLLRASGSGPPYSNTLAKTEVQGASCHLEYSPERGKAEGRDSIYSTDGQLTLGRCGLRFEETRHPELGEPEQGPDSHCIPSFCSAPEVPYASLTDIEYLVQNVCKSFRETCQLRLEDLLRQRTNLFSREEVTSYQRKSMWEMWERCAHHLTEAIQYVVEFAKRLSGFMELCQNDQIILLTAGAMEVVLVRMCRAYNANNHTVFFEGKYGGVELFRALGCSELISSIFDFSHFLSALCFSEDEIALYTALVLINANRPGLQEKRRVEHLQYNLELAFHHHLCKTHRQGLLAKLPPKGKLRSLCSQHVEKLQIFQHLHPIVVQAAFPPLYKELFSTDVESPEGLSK
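In this cell-based reporter format, copper sulfate (700 uM final) drives Gal4–ROR gamma fusion expression from a metallothionein promoter in Drosophila Schneider cells; compounds preincubated 1 hr, reporter read after 20 hr at ambient temperature.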
VP16 counter = VP16 counterscreen qHTS for inhibitors of ROR gamma transcriptional activity | Drosophila S2 Gal4-VP16 UAS-luciferase, luminescence, 20 h | Potency, µM (doses to about 53.6 µM), without a hit: top-dose activity, negative = inhibition, usual class: inhibitors | hit rate 3.5% among 310,000 | AID 2546, 2010;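 also: Gal4-VP16 expression switched on by copper sulfate through the metallothionein promoter; nearly all actives have a fitted effect of over 50% in size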
Active calls of the source: *; ? = inconclusive; . = no result given; ! = not confirmed by another sample; [ ] = remark or other dose. Calls follow the shape of the dose curve; as a rule, active = well fitted curve in the direction sought with a large enough effect; inconclusive = small, poorly fitted or top-dose-only effect, or another doubt; inactive = no such curve, though single readings can be large; an effect the other way counts as inactive or inconclusive. % is scaled to controls: 0 for no effect and ±100 for the full control effect; potency is read from the fitted curve at half-maximal effect.

SMILES	ALOX12 inh	TDP1 cell CPT	TDP1 cell noCPT	ELG1 DNA repair	RORg inh	VP16 counter
Cc1ccccc1N=C1Nc2cccc3cccc1c23	-9%	.	.	.	.	.
CC(=O)N(c1nc(COc2ccccc2C(N)=O)cs1)c1ccc(C)cc1C	-1%	.	.	.	.	.
OCCCNc1ncnc2oc(-c3ccccc3)c(-c3ccccc3)c12	-23%	?	16µM*	?	-12%	-5%
C/C(=N\NC(N)=S)C1=CCC2C3CC[C@H]4CC(O)CC[C@]4(C)C3CC[C@]12C (some centres undefined)	-16%	18µM*	5.2µM*	-5%	2.5µM*	?
O=C(NN=C1CCCCCC1)c1ccc(Cl)s1	-2%	-5%	3%	18%	?	13µM*
COC1=C(NCc2ccc3c(c2)OCO3)C(=O)C(OC)=C(NCc2ccc3c(c2)OCO3)C1=O	8.9µM*	-11%	-7%	.	.	.
CCOC(=O)/C(C#N)=C/c1c(N2CCCCCC2)nc2ccccn2c1=O	0%	?	21µM*	-8%	-1%	-11%
C=CCC[C@@H](Cc1ccc(F)cc1)C(=O)OC[C@@H](Cc1ccccc1)NC(=O)[C@H](CC=C)CC(=O)NCCO	18%	9.2µM*	13µM*	-29%	.	.
O=C(CCS(=O)(=O)c1ccc(Br)cc1)Nc1ccc(Cl)c(C(F)(F)F)c1	?	?	21µM*	.	.	.
Nc1nc2c(s1)C(c1cccc(F)c1F)CC(=O)N2 (centres undefined)	16µM*	.	.	.	.	.
NC(=S)Nc1ccc2cc[nH]c2c1	-24%	7%	-2%	3%	5%	0%
Cc1cc(Br)ccc1NC(=O)c1c(C)oc2ncnc(N3CCCCC3)c12	?	16µM*	16µM*	.	.	.
O=C(CN1C(=O)COc2ccc(S(=O)(=O)N3CCCCC3)cc21)NCCc1ccc(Cl)cc1	-19%	?	18µM*	.	.	.
Cc1cccn2cc(-c3cccc(NC(=O)C(C)C)c3)nc12	-13%	?	?	.	.	.
CCOc1ccc(/C=C2\CCC(C3CCCC3)C2=O)cc1OC (centres undefined)	-20%	?	?	?	9%	15%
CCC(C)c1ccccc1NC(=O)c1[nH]c(C)c(C(C)=O)c1C (centres undefined)	0%	-15%	-22%	-9%	-13%	8%
CCCNC(=O)c1cc(Cl)c(NC(=O)C2=C(C)OCCS2)cc1OC	8%	?	?	-28%	22%	25%
Cc1sc2ncnc(N3CCC(C(=O)Nc4cc(C(F)(F)F)ccc4OCC(F)(F)F)CC3)c2c1C	-4%	?	18µM*	.	.	.
CCc1ccc(S(=O)(=O)Nc2ccc(O)c3ccccc23)cc1	0%	6.5µM*	6.5µM*	?	-27%	-10%
Cc1cccc(C)c1NC(=O)CN1CCN(C(=O)c2cc(C3CC3)nn2-c2ccccc2)CC1	-2%	-25%	?	.	.	.
CCOC(=O)C1=CN(CC(=O)NC(C)c2ccccc2)S(=O)(=O)N=C1C (centres undefined)	26%	.	.	.	.	.
COc1ccc(CCn2c(=O)c3cccnc3n(Cc3ccc([N+](=O)[O-])cc3)c2=O)cc1OC	-9%	?	16µM*	16%	12%	-3%
CCOC(=O)C1(CCOc2ccccc2)CCN(Cc2ccc(CO)o2)CC1	8%	8.2µM*	2.3µM*	-16%	-3%	-2%
CC1Cc2ccccc2N1c1ncnc2nc[nH]c12 (centres undefined)	.	?	23µM*	-19%	26%	0%
CN(C)c1ccc(-c2ccnc3c2CC(C)(C(=O)NCC2CCOCC2)O3)cc1 (centres undefined)	-3%	16µM*	13µM*	.	.	.
SMILES	ALOX12 inh	TDP1 cell CPT	TDP1 cell noCPT	ELG1 DNA repair	RORg inh	VP16 counter
CC(C)c1nn2c(=O)cc(COC(=O)COc3ccccc3Cl)nc2s1	-14%	.	.	.	.	.
CN(C)c1ccc(C2CC(c3cccc(NS(C)(=O)=O)c3)=NN2C(=O)c2ccccc2)cc1 (centres undefined)	28µM*	-26%	?	?	?	-6%
CC1CCCC(C)N1CC(O)COC1CCC(C(C)(C)C)CC1 (centres undefined)	8%	23µM*	21µM*	?	-6%	-1%
Cc1ccccc1Nc1nnc(-c2ccc(C)c(S(=O)(=O)N3CCN(C)CC3)c2)c2ccccc12	-3%	?	?	.	.	.
Cc1ccc(-n2nnnc2SCC(=O)Nc2cccc(NC(=O)c3ccco3)c2)cc1C	26%	?	16µM*	?	?	-19%
Cn1cc(C#N)cc1C(=O)N1CCCC(C)(Cc2ccc3c(c2)OCO3)C1 (centres undefined)	5%	.	.	.	.	.
O=C(N/N=C/c1ccc(O)cc1O)/C(=C/c1ccccc1)CCO	?	?	?	?	11µM*	?
C[C@H]1CN([C@@H](C)CO)S(=O)(=O)c2ccc(Br)cc2O[C@H]1CN(C)Cc1ccccc1F	-27%	16µM*	23µM*	.	.	.
COc1ccc(-c2noc(CCC(=O)N(C)c3cccc(C)c3)n2)cc1	121%	?	?	-3%	7%	-1%
O=C(CC1N=C2c3ccccc3N=C(SCc3ccc(Cl)cc3)N2C1=O)NCc1cccs1 (centres undefined)	-12%	-29%	-19%	.	.	.
COc1ccc(CN(C)Cc2nc(Cc3cccc(F)c3)no2)c2cccnc12	-1%	12µM*	2.9µM*	?	?	7.1µM*
COc1cccc(N2CCN(S(=O)(=O)c3cc(-c4cc(C)no4)ccc3C)CC2)c1	-15%	?	18µM*	.	.	.
COc1ccc(CNCc2ccc3c(c2)OCO3)cc1Br	?	?	16µM*	0%	0%	0%
Cc1ccc(C(=O)/C=C/c2ccc(-c3ccccc3Cl)o2)cc1	7.1µM*	.	.	.	.	.
COc1ccc(-c2cc(-c3cccs3)nc(OC)c2C#N)cc1OC	0%	?	29µM*	18µM*	82%	-9%
Cc1ccccc1NC(=O)C(C#N)=C1CCCCCCC1	-27%	.	.	.	.	.
CC(C)Oc1ccc(CN2CCC(CO)(Cc3ccccc3Cl)CC2)cc1CO	4%	.	.	.	.	.
